Results: PubChem BioAssay AID1768 (National Center for Advancing Translational Sciences (NCATS), 2009)
The campaign covered roughly 270,000 compounds. About 620 (0.23%) were called active. Roughly 12% stayed inconclusive and do not appear here. This excerpt belongs to a sample that is enriched for actives. Unmarked numbers belong to inactive results. Calls follow the shape of the dose curve; as a rule, active = well fitted inhibition curve with a large enough effect in the polarisation, with a control signal flat (not every such curve was filed as active); inconclusive = small, poorly fitted or top-dose-only effect, or effect the other way, or a change in a side signal; inactive = no such curve, though single readings can be large or run the other way; the % refers to the polarisation.

molecular target: Menin (Homo sapiens) (UniProt O00255); assay: qHTS Assay for Inhibitors Targeting the Menin-MLL Interaction in MLL Related Leukemias: Competition With Texas Red Labeled MLL-derived Mutant Peptide; settings: fluorescence polarization; series mostly up to 61.6 µM; FP activity change, negative = inhibition: at the top concentration; as to FP activity change, negative = inhibition: % of control where 0% means no effect
Potency is read from the fitted curve at half-maximal effect.

Menin (Homo sapiens), sequence (O00255 whole entry, looked up): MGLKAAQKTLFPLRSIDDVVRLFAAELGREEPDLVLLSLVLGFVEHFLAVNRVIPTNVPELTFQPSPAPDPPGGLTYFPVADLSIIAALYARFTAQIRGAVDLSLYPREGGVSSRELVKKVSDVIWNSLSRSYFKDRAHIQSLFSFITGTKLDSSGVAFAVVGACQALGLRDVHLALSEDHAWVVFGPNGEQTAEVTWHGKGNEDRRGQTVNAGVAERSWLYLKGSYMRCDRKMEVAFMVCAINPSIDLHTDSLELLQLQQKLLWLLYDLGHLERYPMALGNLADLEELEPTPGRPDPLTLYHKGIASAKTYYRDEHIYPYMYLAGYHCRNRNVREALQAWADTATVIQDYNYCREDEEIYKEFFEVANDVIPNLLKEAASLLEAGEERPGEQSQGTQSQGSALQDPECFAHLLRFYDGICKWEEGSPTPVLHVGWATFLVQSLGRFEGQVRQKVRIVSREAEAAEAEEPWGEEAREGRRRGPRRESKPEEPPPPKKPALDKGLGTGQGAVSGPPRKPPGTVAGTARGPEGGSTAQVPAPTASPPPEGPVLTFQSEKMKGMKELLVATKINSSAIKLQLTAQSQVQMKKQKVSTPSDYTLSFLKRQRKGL

Row | Compound | FP activity change, negative = inhibition | Potency
1 | CCC(=O)c1cn(CCOc2ccccc2OC)c2ccccc12 | 33.7% | 
2 | COc1cccc(N2C(=O)CN(Cc3ccccc3)C2=S)c1 | 32.3% | 
3 | NC(=O)c1ccc(Nc2ccc3c(c2)CCC3)c([N+](=O)[O-])c1 | -23.3% | 
4 | CC(C)(COC(=O)Nc1ccccc1)COC(=O)Nc1ccccc1 | 22.6% | 
5 | O=c1[nH]n(-c2ccc([N+](=O)[O-])cc2)c(=O)c2ccccc12 |  | 31.6 µM (active)
6 | O=C(O)C1CC=CC2CCN(C3CCCCC3)C(=O)C21 (stereo not drawn) | 2.51% | 
7 | CCc1ccc(CN(C)C(=O)C2CCC(=O)N(Cc3cccc(OC)c3)C2)nc1 (stereo not drawn) | -5.46% | 
8 | Cc1ccc(OCC(=O)Nc2ccc(N3CCN(C(=O)c4ccco4)CC3)cc2)c(C)c1 | -25.9% | 
9 | CCN(C(=O)C1CCCN(c2nc(-c3ccc(OC)cc3)no2)C1)c1ccc(OC)cc1 (stereo not drawn) | -7.46% | 
10 | CCC(C(=O)OC)n1cnc2scc(-c3ccc(C)cc3)c2c1=O (stereo not drawn) | -3.92% | 
11 | O=C1OC2(CCCCC2)CC2=C1C1O[C@](c3ccsc3)(Cc3ccccc31)O2 | -0.298% [at 11.7 µM] | 
12 | O=C(c1ccccc1)N1CCC(CC2CC(c3ccc(Cl)cc3)=NO2)(C(=O)NCC2CCCCC2)CC1 (stereo not drawn) | 1.11% | 
13 | O=C(NCCc1c[nH]c2ccccc12)C1CCN(Cc2ccc(Br)cc2)CC1 | -2.52% | 
14 | O=S(=O)(NC1CCCCC1N1CCN(c2ccccc2F)CC1)c1ccccc1 (stereo not drawn) | -1.78% | 
15 | CCCNC(=O)c1ccc(N2CCC3(CC2)CC(c2ccc(Cl)cc2)=NO3)c([N+](=O)[O-])c1 | -0.331% | 
16 | CCOC(=O)c1ccc(NC(=O)c2ccc(NC(=O)C3CCCO3)cc2)cc1 (stereo not drawn) | 28.3% | 
17 | CC(C)C[C@H]1CN=C(Nc2ccccc2)N1CC1CCCCC1 | -13.1% | 
18 | CC1CC(C)CN(CCCNC(=O)c2csc3c2CCCCC3)C1 (stereo not drawn) | -13% | 
19 | COC(=O)c1cc(S(=O)(=O)NCC2CCN(Cc3ccc(Cl)cc3)CC2)cn1C | -0.368% | 
20 | COc1cccc(OCC(O)CNC(=O)c2oc3c(C)c(C)ccc3c2C)c1 (stereo not drawn) | -16.1% | 
21 | CCC(CC)COC(=O)C1=C(C)NC(=O)NC1c1ccc([N+](=O)[O-])cc1 (stereo not drawn) | -1.42% | 

Row | Compound | FP activity change, negative = inhibition | Potency
22 | Cc1ccc(CNC(=O)C2CCCN2S(=O)(=O)c2ccc3c(c2)C(C)(C)C(=O)N3C)cc1 (stereo not drawn) | 2.45% | 
23 | CCN(CC)c1ccc(C(=O)Nn2c(C)nc3ccccc3c2=O)cc1 | -13.2% | 
24 | Cc1ccc(SCC(CC(C)C)N2CCN(CCc3ccccc3)CCC2=O)cc1 (stereo not drawn) | -8.63% | 
25 | O=C(NCCc1ccccc1Cl)C1CCC(=O)N(CCCc2ccccc2)C1 (stereo not drawn) | -5.76% | 
26 | CCOC(=O)[C@H]1[C@H]2COc3cc(OC)ccc3[C@@H]2N2C(=O)N(c3ccc(Br)cc3)C(=O)[C@@]12C | 2.14% | 
27 | COc1cc(C(=O)NCc2cc3cc(Cl)ccc3n2C)cc(OC)c1OC | 2.93% | 
28 | Cc1ccc(N(Cc2cc(=O)[nH]c3ccccc23)C(=O)CCl)cc1 |  | 10 µM (active)
29 | COc1ccc(NC(=O)c2cc(-c3cc(OC)c(OC)c(OC)c3)nc3ccccc23)c(OC)c1 | 13.1% | 
30 | CCCC[C@]12Cc3cc(OC)c(OC)cc3C(O1)C1=C(CC3(CCCCC3)OC1=O)O2 | -17.1% [at 11.7 µM] | 
31 | COCCNC(=O)COc1ccc(N(C)S(=O)(=O)c2ccc3ccccc3c2)cc1 | 0.697% | 
32 | CC1CCN(CC(O)COc2ccc(C(=O)c3ccccc3)cc2)CC1 (stereo not drawn) | -25.4% | 
33 | Cc1ccc(N(Cc2ccccc2O)C(=O)c2ccccc2F)cc1 | 0.0013% | 
34 | Cc1nc2ccccc2c(=O)n1Cc1ccc([N+](=O)[O-])cc1 | -0.0877% | 
35 | CCOC(=O)N1CC=C2C(C#N)=C(N)C(C#N)(C#N)[C@H](c3cccs3)[C@H]2C1 | 1.03% | 
36 | CC(=O)N1c2ccc(S(=O)(=O)N3CCC(C(=O)NC4CCCC(C)C4C)CC3)cc2CC1C (stereo not drawn) | -6.75% | 
37 | Cc1cc2oc(=O)cc(CN(C)Cc3ccc(OC(F)F)cc3)c2cc1Cl | 7.43% | 
38 | COC(=O)c1ccc2c(=O)n(CCN3CCOCC3)c(SCC(=O)Nc3cccc(OC)c3)nc2c1 | -4.18% | 
39 | CC(C)CN(Cc1c(O)ccc2c(=O)c(-c3ccccc3)coc12)CC(C)C | 16.6% | 
40 | N#Cc1ccc(-c2ccc(Cl)cc2)nc1Oc1ccc(F)cc1 |  | 20 µM (active)
41 | C=C1CCN(C(CC(C)C)C(=O)NCc2cc(OC)c(OC)c(OC)c2)S(=O)(=O)c2ccccc21 (stereo not drawn) | -12.1% | 
42 | CC1CCCCC1NC(=O)CCS(=O)(=O)c1ccc2c(c1)NC(=O)CO2 (stereo not drawn) | -10.4% | 

Row | Compound | FP activity change, negative = inhibition | Potency
43 | CC(C)(O)C#Cc1ccc(CN2CCC(CO)(CCc3ccccc3)CC2)cc1 | 8.13% | 
44 | COc1ccc(NC(=O)NCCN2CCN(c3ccc(C)cc3)CC2)c(Cl)c1 | 0.531% | 
45 | C=CCn1c(C23CC4CC(CC(C4)C2)C3)n[nH]c1=S | -20.5% | 
46 | FC(F)(F)c1nnc2c3ccccc3c(Cl)nn12 | -2.32% | 
47 | COCCN1C(=O)C(=O)/C(=C(/O)c2ccc(S(=O)(=O)N3CCCCC3)cc2)C1c1ccc(OC)c(OC)c1 (stereo not drawn) | 8.43% | 
48 | CC(=O)N1CCOc2ccc(S(=O)(=O)N3CCN(c4cccc(C(F)(F)F)c4)CC3)cc21 | 14.8% | 
49 | CCOc1cccc(C(=O)Nc2nnc(-c3cccs3)s2)c1 | -22.3% | 
50 | CNC(=O)[C@]1(C(F)(F)F)C[C@H](CCc2ccccc2)CCCO1 | 3.94% | 
51 | Cc1ccc(C(=O)NNC(=O)c2cccs2)cc1 | 9.25% | 
52 | Cc1ccc(S(=O)(=O)c2nc(-c3cccs3)oc2NCc2cccnc2)cc1 | 7.57% | 
53 | O=C(CN1C(=O)COc2ccc(Cl)cc21)N1CCOCC1 | 1.36% | 
54 | Cc1ccc(S(=O)(=O)NNC(=O)/C=C/c2cccc(F)c2)cc1 | -0.819% | 
55 | Cc1c(CN2CC[C@@H](N3CCN(c4ccccn4)CC3)[C@H](O)C2)[nH]c2ccc(F)cc12 | -9.78% | 
56 | O=C(NNC(=O)c1cc2c(s1)CCCC2)c1ccccc1 | 2.97% | 
57 | CCOc1ccc(NC(=O)c2nc(SCC)ncc2Cl)cc1 | -7.71% | 
58 | Cc1noc(C)c1-c1ccc2ncnc(NCc3ccc4[nH]ccc4c3)c2c1 | 28.6% | 
59 | Cc1nc2ccc(C(=O)N(C)CC3CCCN(CCc4ccc(Cl)cc4)C3)cc2[nH]1 (stereo not drawn) | 0.888% | 
60 | Cc1nnc(NC(=O)C(c2ccccc2)c2ccccc2)s1 | -23.4% | 
61 | O=C(c1cc(C(=O)N2CCN(c3ccc(F)cc3)CC2)cc([N+](=O)[O-])c1)N1CCN(c2ccc(F)cc2)CC1 | 2.04% | 
62 | CCNC(=O)c1cnn(-c2ccccc2)c1-c1ccccc1 | -5.6% | 
63 | COc1ccc(CN2CCC(=O)c3ccccc3S2(=O)=O)cc1 | 4.64% | 
